MazF activator = activators of E. coli MazEF toxin-antitoxin RNase, primary screen, biochemical, fluorescence, uHTS | actives 0.32% (n = 350,000) | Endoribonuclease toxin MazF (Escherichia coli (strain K12)), P0AE70 | AID 504720, 2011 | activation, % at 20 µM | FAM/BHQ RNA-DNA oligo cleavage fluorescence, 5 h; in the data active = activation above about 50%
Target sequence (P0AE70 whole entry, looked up): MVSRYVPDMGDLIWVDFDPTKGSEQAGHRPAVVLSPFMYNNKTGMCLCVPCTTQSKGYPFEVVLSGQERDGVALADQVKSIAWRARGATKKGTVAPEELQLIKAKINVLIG
PriA SSB inh = inhibitors of Klebsiella pneumoniae PriA binding to SSB C-terminal tail, primary screen, biochemical, AlphaScreen. PriA–SSB C-terminal tail interaction (Klebsiella pneumoniae). AlphaScreen SSBct-PriA binding, biotinylated peptide. inhibition, % at 33 µM. actives 0.6% (n = 430,000); in the data active = inhibition mostly above about 37%, no sharp cut-off; inactive = mostly below about 20%
Mtb hypoxia rep = PubChem AID 1159583; M. tuberculosis hypoxia-regulated fluorescent reporter, fluorescence; fluorescence inhibition, % (no concentration beside the values); actives 0.1% (n = 300,000); in the data active = fluorescence inhibition mostly above about 23%, no sharp cut-off; inactive = mostly below about 17%
Vc quorum ag = inducers of Vibrio cholerae quorum light production without autoinducers, primary screen, BH1578 luxS cqsA deficient, single point | activation, % at 18.7 µM | V. cholerae BH1578 lux reporter, luminescence, 6 h | actives 0.16% (n = 350,000); in the data active = activation mostly above about 9.7%, no sharp cut-off
Each line names hits and unclear results; the compound was inactive in the other large screens; ! = repeats disagree. Rows were chosen to be rich in hits. Some 0.94% of all compounds tested hit in one or more screens of this group.

O=C1/C(=C/c2ccncc2)Oc2c1ccc1c2CN(Cc2c(F)cccc2Cl)CO1	none (no result: MazF activator, Mtb hypoxia rep, Vc quorum ag)
C/C=C/c1ccc(OCC(O)CN2CCN(c3cccc(Cl)c3)CC2)c(OC)c1 (stereo not drawn)	PriA SSB inh 36 (no result: MazF activator, Mtb hypoxia rep, Vc quorum ag)
CCCCNC(=O)c1ccc2nc(N)sc2c1	none (no result: MazF activator, Mtb hypoxia rep, Vc quorum ag)
COc1ccc(-c2nc(-c3ccc(NC(=O)c4ccncc4)cc3)no2)cc1OC	none
Cc1ccc(-n2c(C)cc(C=NNC(N)=S)c2C)cc1	none (not shown: MazF activator, Mtb hypoxia rep, Vc quorum ag)
COc1ccc(C(=O)COC(=O)CN2CC(=O)Oc3ccccc32)cc1Br	PriA SSB inh 80 (no result: Mtb hypoxia rep)
Cc1cccc(N=Nc2ccc(N(C)C)cc2)c1	PriA SSB inh 55
Cc1ccc(-n2c(N)c(C(=O)NC3CCCCC3)sc2=S)cc1	none (no result: MazF activator, Mtb hypoxia rep, Vc quorum ag)
O=C(Nc1ccc(Nc2ccc(-n3cccn3)nn2)cc1)c1cc2ccccc2oc1=O	PriA SSB inh 56 (no result: MazF activator, Mtb hypoxia rep, Vc quorum ag)
CN(C)c1ccc(CN(Cc2ccco2)C(=O)c2ccc(Br)cc2)cc1	none (no result: MazF activator, Mtb hypoxia rep, Vc quorum ag)
CN(C)CCCN(C(=O)c1ccc(S(=O)(=O)N2CCCc3ccccc32)cc1)c1nc2c(Cl)cccc2s1	PriA SSB inh 39 (no result: MazF activator, Mtb hypoxia rep, Vc quorum ag)
COC(=O)c1ccc(C(=O)Nc2nnc(-c3cc(C)n(C)n3)o2)cc1	PriA SSB inh 95 (no result: MazF activator, Mtb hypoxia rep, Vc quorum ag)
CN(C)CCCN(C(=O)c1cc(-c2cccs2)nc2ccccc12)c1nc2ccc(F)cc2s1	PriA SSB inh 41
O=S(=O)(NCC(c1ccco1)N1CCc2ccccc21)c1ccccc1 (stereo not drawn)	PriA SSB inh 25!
O=C(CSc1cccc2cccnc12)N1CCCCCC1	PriA SSB inh 102 (no result: MazF activator, Mtb hypoxia rep, Vc quorum ag)
COc1cc(C(=O)Nc2nnc(-c3cc(C)n(C)n3)o2)cc(OC)c1OC	none (no result: MazF activator, Mtb hypoxia rep, Vc quorum ag)
O=C(NCCCn1ccnc1)Nc1cc(Cl)cc(Cl)c1	PriA SSB inh 57 (no result: MazF activator, Mtb hypoxia rep, Vc quorum ag)
COCCN1C(=O)/C(=C/c2ccc(N3CCCC3)cc2)SC1=S	MazF activator 318
O=C(Nc1ccc(Nc2ccc(-n3cccn3)nn2)cc1)Nc1cccc(F)c1	PriA SSB inh 36 (no result: MazF activator, Mtb hypoxia rep, Vc quorum ag)
CCOc1cc(C)nc(NCc2ccccc2)n1	none (no result: Mtb hypoxia rep)
COc1cc(C(=O)Nc2cccc(N3CCCS3(=O)=O)c2)c([N+](=O)[O-])cc1OC	none (no result: MazF activator, Mtb hypoxia rep, Vc quorum ag)
COc1ccc2nc(C)cc(N/N=C/c3cccc(OC)c3O)c2c1	none (no result: PriA SSB inh, Mtb hypoxia rep)
Cc1c(Cl)cccc1S(=O)(=O)N1CCCN(S(=O)(=O)c2cnn(C)c2)CC1	none (no result: MazF activator, Mtb hypoxia rep, Vc quorum ag)
CCOC(=O)C1=C(C)OC(N)=C(C#N)C12C(=O)N(C)c1ccccc12 (stereo not drawn)	MazF activator 63
COc1ccc(CCNC(=O)CSc2cccc3cccnc23)cc1OC	none
CC(C)CNC(=O)CCc1nc2ccccc2n(CC(=O)NCc2ccccc2Br)c1=O	none (no result: MazF activator, Mtb hypoxia rep, Vc quorum ag)
O=[N+]([O-])c1ccc(C[n+]2cccc3ccc4cccnc4c32)cc1	PriA SSB inh 90
CCS(=O)(=O)N1CCc2ccc(NC(=O)COc3ccccc3F)cc2C1	none (no result: MazF activator, Mtb hypoxia rep, Vc quorum ag)
COc1ccc(C(=O)Nc2nc(CC(=O)NCc3cccnc3)cs2)cc1	none (no result: MazF activator, Mtb hypoxia rep, Vc quorum ag)
CCOc1ccccc1C(=O)NCC[C@H](O)c1ccccc1	PriA SSB inh 43 (no result: MazF activator, Mtb hypoxia rep, Vc quorum ag)
O=[N+]([O-])c1ccc(O)c(C=Nc2cccc3ncccc23)c1	PriA SSB inh 68
CN(C)CCCN(C(=O)c1ccc(S(=O)(=O)N2CCc3ccccc32)cc1)c1nc2ccc(F)cc2s1	PriA SSB inh 46!
O=C(COC(=O)Cc1ccc(Cl)cc1)NCc1cccs1	Mtb hypoxia rep 29
COc1cccc(C(=O)Nc2ccc(Nc3ccc(-n4cccn4)nn3)cc2)c1OC	PriA SSB inh 70 (no result: MazF activator, Mtb hypoxia rep, Vc quorum ag)
Cc1ccc(S(=O)(=O)Nc2c(C)n(C)n(-c3ccccc3)c2=O)cc1C(=O)OC(C)C(=O)c1ccccc1 (stereo not drawn)	Mtb hypoxia rep 21
O=C(Cn1cncn1)Nc1ccccc1-c1ccc(=O)[nH]n1	none (no result: MazF activator, Mtb hypoxia rep, Vc quorum ag)
COc1ccc(/C=C/c2cc(=O)c3cc(Cl)ccc3o2)cc1	MazF activator 54
O=C(Nc1ccc2c(=O)c3ccccc3oc2c1)c1ccccc1F	none (no result: MazF activator, Mtb hypoxia rep, Vc quorum ag)
O=C(Cn1c(=O)oc2cc(S(=O)(=O)N3CCCC3)ccc21)NCc1ccc(F)cc1	PriA SSB inh 104
CCN(Cc1ccccc1)S(=O)(=O)c1ccc(C(=O)N(CCCN(C)C)c2nc3c(C)c(C)ccc3s2)cc1	PriA SSB inh 39!
C/C(=N/NC(=O)c1ccncc1)c1cc2ccc(O)cc2oc1=O	MazF activator active (no result: PriA SSB inh, Mtb hypoxia rep)
CCC/C=N\NC(=O)c1cc(OC)c(OC)c(OC)c1	none (no result: MazF activator, Mtb hypoxia rep, Vc quorum ag)
COc1ccccc1-c1cc(=O)c2cc(Cl)ccc2o1	none (no result: MazF activator, Mtb hypoxia rep, Vc quorum ag)
OCCN1CCN(CC(O)COc2ccc3c(c2)OCO3)CC1 (stereo not drawn)	none (no result: Mtb hypoxia rep)
Cc1cc(NN=Cc2ccccc2O)c2ccccc2n1	Mtb hypoxia rep 72 (no result: MazF activator, Vc quorum ag)
CCOc1ccc(NC(=O)C(=O)Nc2ccc([N+](=O)[O-])cc2)cc1	none (no result: MazF activator, Mtb hypoxia rep, Vc quorum ag)
O=C(Cc1csc(NC(=O)c2ccc3c(c2)OCO3)n1)NCc1ccccn1	none (no result: MazF activator, Mtb hypoxia rep, Vc quorum ag)
O=C(NCCCn1ncccc1=O)c1cc2n(n1)CCCO2	none (no result: MazF activator, Mtb hypoxia rep, Vc quorum ag)

Compound activity from PubChem.
